Laboratory results published in PubChem BioAssay (NCI).
About 79,000 compounds went through this panel and 15% of them were active in at least one assay; those are over-represented in the sample as a whole. Calls of active or inactive are those of the source. Rule as the data show it: active = growth inhibition above about 70%; inactive = the rest.

Legend:
[1] = NCI Yeast Anticancer Drug Screen. Data for the mec2-1 strain (AID 157); settings: S. cerevisiae mec2-1 strain, stronger effect = higher value
How it was run: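 Growth inhibition is read against vehicle-treated controls after compound exposure of the mec2-1 yeast strain, which is defective in DNA damage repair or cell cycle control.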

[2] = NCI Yeast Anticancer Drug Screen. Data for the sgs1 mgt1 strain (AID 161);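 also: 0% = growth of cultures given vehicle only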; settings: S. cerevisiae sgs1 mgt1 strain, stronger effect = higher value
How it was run: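 Percent growth inhibition was derived by comparing compound-exposed mutant yeast with vehicle-exposed cultures. The strain carries alterations in DNA damage repair.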

[3] = NCI Yeast Anticancer Drug Screen. Data for the CLN2oe strain (AID 163);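 also: 0% = growth of vehicle-only control cultures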; settings: S. cerevisiae CLN2oe strain, stronger effect = higher value
How it was run: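 Compound-treated yeast; growth vs vehicle ctrl = % inhibition. Genetically altered strain (cell-cycle control).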

[4] = NCI Yeast Anticancer Drug Screen. Data for the cln2 rad14 strain (AID 165);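 also: 0% = growth equal to vehicle treated cultures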; settings: S. cerevisiae cln2 rad14 strain, stronger effect = higher value
How it was run: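 Growth inhibition, relative to vehicle-treated controls, is the read-out. The test organism is a yeast strain with defined genetic alterations, cln2 rad14.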

[5] = NCI Yeast Anticancer Drug Screen. Data for the bub3 strain (AID 167); settings: S. cerevisiae bub3 mutant strain, stronger effect = higher value
How it was run: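 Yeast carrying a defined mutation is treated with each compound, and growth is compared with that of vehicle-exposed cells to give inhibition.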

[6] = NCI Yeast Anticancer Drug Screen. Data for the wt2 strain (AID 169);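 also: 0% = growth of vehicle-treated yeast cultures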; settings: S. cerevisiae wt2 strain growth inhibition, stronger effect = higher value
How it was run: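 Compound exposure of yeast; growth compared with vehicle controls; inhibition reported.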

[7] = NCI Yeast Anticancer Drug Screen. Data for the mlh1 strain (AID 171);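 also: 0% = growth of vehicle-treated control cultures of the same strain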; settings: S. cerevisiae mlh1 strain growth inhibition, stronger effect = higher value
How it was run: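 Compounds are applied to a genetically altered yeast strain, and its growth is compared with that of vehicle-treated cultures to give percent inhibition.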

[8] = NCI Yeast Anticancer Drug Screen. Data for the sgs1 strain (AID 173);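 also: 0% = growth of vehicle-only control cultures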; settings: S. cerevisiae sgs1 mutant, stronger effect = higher value
How it was run: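 Compounds applied to genetically altered yeast; growth compared with vehicle-treated cultures to give % inhibition.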

[9] = NCI Yeast Anticancer Drug Screen. Data for the mlh1 rad18 strain (AID 175); settings: S. cerevisiae mlh1 rad18 strain growth inhibition, stronger effect = higher value
How it was run: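 Cells of a genetically altered yeast strain, deficient in DNA damage repair, were treated with compound. Their growth was then compared with that of vehicle-treated cultures to give inhibition.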

[10] = NCI Yeast Anticancer Drug Screen. Data for the rad18 strain (AID 177); settings: S. cerevisiae rad18 mutant growth inhibition, stronger effect = higher value
How it was run: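 Compounds are applied to a repair-deficient yeast strain, and growth is compared with that of vehicle-treated cultures to give percent inhibition.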

[11] = NCI Yeast Anticancer Drug Screen. Data for the rad52 strain (AID 147);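 also: 0% = growth of vehicle-treated control cultures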; settings: S. cerevisiae rad52 mutant growth inhibition, stronger effect = higher value
How it was run: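 DNA repair-defective yeast; compound exposure; growth scored against vehicle controls.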

[12] = NCI Yeast Anticancer Drug Screen. Data for the rad50EPP+ strain (AID 151);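 also: 0% = growth of vehicle-treated control cultures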; settings: S. cerevisiae rad50 mutant strain, stronger effect = higher value
How it was run: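 rad50EPP+ yeast treated with test compounds. Readout: growth vs vehicle control.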

[13] = NCI Yeast Anticancer Drug Screen. Data for the mgt1 strain (AID 153); settings: S. cerevisiae mgt1 mutant growth inhibition, stronger effect = higher value
How it was run: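 Growth inhibition relative to vehicle controls was scored for the mgt1 yeast strain after compound exposure.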

[14] = NCI Yeast Anticancer Drug Screen. Data for the rad50 strain (AID 155);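 also: 0% = growth of vehicle-only cultures of the same strain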; settings: S. cerevisiae rad50 strain growth inhibition, stronger effect = higher value
How it was run: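 Genetically altered yeast (DNA repair pathway); compound treatment; growth inhibition vs vehicle ctrl.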

[15] = NCI Yeast Anticancer Drug Screen. Data for the rad14 strain (AID 159);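 also: 0% = growth of vehicle-treated control cultures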; settings: S. cerevisiae rad14 strain growth inhibition, stronger effect = higher value
How it was run: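 Test compounds were applied to a repair-deficient yeast strain. Its growth was then compared with that of cultures given vehicle alone, and inhibition was expressed relative to those controls.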

[16] = NCI Yeast Anticancer Drug Screen. Data for the wt1 strain (AID 149);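 also: 0% = growth of vehicle-treated wt1 cultures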; settings: S. cerevisiae wt1 strain (SPY 50644) growth inhibition, stronger effect = higher value
How it was run: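 wt1 yeast, compound-treated; % growth inhibition vs vehicle control.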

[17] = at 5.0 µM (retest, dose inferred, filed as 0.5)
[18] = at 50.0 µM (retest, dose inferred, filed as 5.0)

Measured: growth inhibition

O=C1C=C(N2CCN(c3ccccn3)CC2)C(=O)c2c(O)ccc(O)c21
active: [2]; [18] 91% | [2]; at 50.0 µM 82.7% | [5]; [18] 71% | [5]; at 50.0 µM 88.8% | [7]; at 100.0 µM 75% | [8]; at 100.0 µM 82% | [9]; [18] 94% | [9]; at 50.0 µM 72.5%
inactive: [1]; at 100.0 µM 27% | [2]; [17] 8% | [3]; at 1.2 µM 11% | [3]; at 3.7 µM 7% | [3]; at 11.0 µM 13% | [3]; at 33.0 µM 21% | [3]; at 100.0 µM 21% | [4]; [17] -6% | [4]; [18] 15% | [4]; at 50.0 µM 25.9% | [5]; at 1.2 µM 4% | [5]; at 3.7 µM 3% | [5]; [17] 5% | [5]; at 11.0 µM 10% | [5]; at 33.0 µM 23% | [5]; at 100.0 µM 34% | [6]; at 1.2 µM 4% | [6]; at 3.7 µM 9% | [6]; at 11.0 µM 15% | [6]; at 33.0 µM 32% | [6]; at 100.0 µM 52% | [7]; at 1.2 µM 7% | [7]; at 3.7 µM 12% | [7]; at 11.0 µM 21% | [7]; at 33.0 µM 42% | [8]; at 1.2 µM 8% | [8]; at 3.7 µM 11% | [8]; at 11.0 µM 22% | [8]; at 33.0 µM 63% | [9]; [17] 10% | [10]; at 1.2 µM 1% | [10]; at 3.7 µM 4% | [10]; at 11.0 µM 17% | [10]; at 33.0 µM 46% | [10]; at 100.0 µM 68%

CCN(CC)CCN(C)CCc1ccc(Br)cc1
active: [11]; at 100.0 µM 91% | [13]; at 33.0 µM 84% | [13]; at 100.0 µM 96% | [14]; at 100.0 µM 85% | [1]; at 100.0 µM 78% | [15]; at 33.0 µM 87% | [15]; at 100.0 µM 97% | [3]; at 100.0 µM 89% | [5]; at 100.0 µM 84% | [6]; at 100.0 µM 94% | [7]; at 100.0 µM 94% | [8]; at 33.0 µM 85% | [8]; at 100.0 µM 94% | [10]; at 100.0 µM 91%
inactive: [11]; at 1.2 µM 12% | [11]; at 3.7 µM 19% | [11]; at 11.0 µM 37% | [11]; at 33.0 µM 48% | [12]; at 1.2 µM -3% | [12]; at 3.7 µM -3% | [12]; at 11.0 µM -2% | [12]; at 33.0 µM -2% | [12]; at 100.0 µM -3% | [13]; at 1.2 µM 5% | [13]; at 3.7 µM 10% | [13]; at 11.0 µM 40% | [14]; at 1.2 µM 7% | [14]; at 3.7 µM 10% | [14]; [17] -6% | [14]; at 11.0 µM 20% | [14]; at 33.0 µM 50% | [14]; [18] 11% | [14]; at 50.0 µM 31.8% | [1]; at 1.2 µM 10% | [1]; at 3.7 µM 17% | [1]; [17] 8% | [1]; at 11.0 µM 26% | [1]; at 33.0 µM 43% | [1]; [18] 26% | [1]; at 50.0 µM 33.6% | [15]; at 1.2 µM 15% | [15]; at 3.7 µM 36% | [15]; at 11.0 µM 57% | [2]; [17] 5% | [2]; [18] 41% | [2]; at 50.0 µM 68.4% | [3]; at 1.2 µM 11% | [3]; at 3.7 µM 15% | [3]; at 11.0 µM 35% | [3]; at 33.0 µM 64% | [4]; [17] 10% | [4]; [18] 52% | [4]; at 50.0 µM 53.4% | [5]; at 1.2 µM 10% | [5]; at 3.7 µM 16% | [5]; [17] 13% | [5]; at 11.0 µM 35% | [5]; at 33.0 µM 67% | [5]; [18] 21% | [5]; at 50.0 µM 53.5% | [6]; at 1.2 µM 6% | [6]; at 3.7 µM 11% | [6]; at 11.0 µM 33% | [6]; at 33.0 µM 68% | [7]; at 1.2 µM 7% | [7]; at 3.7 µM 13% | [7]; at 11.0 µM 31% | [7]; at 33.0 µM 60% | [8]; at 1.2 µM 10% | [8]; at 3.7 µM 23% | [8]; at 11.0 µM 49% | [9]; [17] -29% | [9]; [18] 25% | [9]; at 50.0 µM 68.3% | [10]; at 1.2 µM 11% | [10]; at 3.7 µM 32% | [10]; at 11.0 µM 54% | [10]; at 33.0 µM 66%

COC(=O)/C=C(/C(=O)OC)C(Cl)(Cl)Cl
active: [16]; at 33.0 µM 84% | [16]; at 100.0 µM 100% | [13]; at 100.0 µM 99% | [14]; at 33.0 µM 93% | [14]; [18] 88% | [14]; at 100.0 µM 99% | [1]; [18] 96% | [1]; at 100.0 µM 98% | [15]; at 33.0 µM 96% | [15]; at 100.0 µM 100% | [2]; [18] 97% | [2]; at 50.0 µM 79.9% | [3]; at 100.0 µM 99% | [4]; [18] 95% | [5]; at 33.0 µM 81% | [5]; [18] 94% | [5]; at 100.0 µM 100% | [6]; at 33.0 µM 99% | [6]; at 100.0 µM 100% | [7]; at 33.0 µM 84% | [7]; at 100.0 µM 99% | [8]; at 33.0 µM 97% | [8]; at 100.0 µM 100% | [9]; [17] 70% | [9]; [18] 97% | [10]; at 3.7 µM 87% | [10]; at 11.0 µM 95% | [10]; at 33.0 µM 98% | [10]; at 100.0 µM 99%
inactive: [16]; at 1.2 µM -1% | [16]; at 3.7 µM 4% | [16]; at 11.0 µM 34% | [13]; at 1.2 µM 3% | [13]; at 3.7 µM -3% | [13]; at 11.0 µM 5% | [13]; at 33.0 µM 59% | [14]; at 1.2 µM 1% | [14]; at 3.7 µM 4% | [14]; [17] 14% | [14]; at 11.0 µM 33% | [14]; at 50.0 µM 44.8% | [1]; at 1.2 µM 2% | [1]; at 3.7 µM 2% | [1]; [17] 7% | [1]; at 11.0 µM 6% | [1]; at 33.0 µM 44% | [1]; at 50.0 µM 22.1% | [15]; at 1.2 µM 6% | [15]; at 3.7 µM 18% | [15]; at 11.0 µM 64% | [2]; [17] 23% | [3]; at 1.2 µM -5% | [3]; at 3.7 µM -3% | [3]; at 11.0 µM 2% | [3]; at 33.0 µM 45% | [4]; [17] 9% | [4]; at 50.0 µM 67.5% | [5]; at 1.2 µM -4% | [5]; at 3.7 µM 6% | [5]; [17] -3% | [5]; at 11.0 µM 23% | [5]; at 50.0 µM -0.7% | [6]; at 1.2 µM -1% | [6]; at 3.7 µM 8% | [6]; at 11.0 µM 33% | [7]; at 1.2 µM -3% | [7]; at 3.7 µM 2% | [7]; at 11.0 µM 5% | [8]; at 1.2 µM 6% | [8]; at 3.7 µM 14% | [8]; at 11.0 µM 69% | [9]; at 50.0 µM 40.9% | [10]; at 1.2 µM 38%
